Compounds with a hit are over-represented: about 1% of the library has one in this group of screens.
F-actin modifier = cytoskeleton assembly modification. AID 836. hit rate 0.18% among 91,000. HUVEC TNFa F-actin phalloidin imaging, high content. inhibition, % at 2 µM;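 active = inhibition above the batch mean plus 3 SD and confirmed as a hit by visual image inspection, cut at about 30% in these data, passing the limit was not always enough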
E-sel TNF inh = TNF alpha driven E-selectin expression inhibition; inhibition, % at 2 µM; HUVEC TNFa-induced E-selectin immunofluorescence, high content; AID 1246; hit rate 0.71% among 120,000;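 active = inhibition above the batch mean plus 3 SD, and confirmed as a hit on visual image review, cut at about 43% in these data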;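 also: 0% = TNF-stimulated DMSO wells and 100% = unstimulated control wells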
HUVEC tox TNFa = HUVEC cytotoxicity counter-screen, TNF alpha stimulated | HUVEC TNFalpha-stimulated, Hoechst cell count, imaging | hit rate 0.17% among 93,000 | cell count reduction, % at 2 µM;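 active = cell count reduction exceeding the screen mean by over 5 SD, scaled to untreated wells per plate, cut at about 78% in these data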;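 also: cells counted after 24 h of TNF alpha exposure following the 1 h pretreatment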
VCAM1 TNFa inh = reduces TNF alpha induced VCAM1 expression in HUVEC; inhibition, % at 2 µM; hit rate 0.48% among 95,000; AID 802; HUVEC TNFa-induced VCAM-1 immunofluorescence, high-content imaging;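 active = inhibition above the batch mean plus 3 SD, with images confirmed as a hit by eye, cut at about 37% in these data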;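 also: 0% = TNF-stimulated DMSO wells and 100% = unstimulated control wells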
Starred values were filed as active, the others as inactive.

CCOC(=O)Cc1csc(NC(=O)CN2C(=O)c3ccccc3S2(=O)=O)n1 was read as E-sel TNF inh 96.0*.
O=C(Oc1nsnc1N1CCOCC1)N1CCOCC1 was read as F-actin modifier -3.0, E-sel TNF inh 76.8*, HUVEC tox TNFa -9.3 and VCAM1 TNFa inh 14.1.
CN(C(=S)Nc1ccc(Oc2ccccc2)cc1)c1ccc(O)cc1 was read as E-sel TNF inh 87.1*.
`O=S(=O)(c1ccc(Oc2ccc(S(=O)(=O)N3CCOCC3)cc2)cc1)N1CCOCC1` gave E-sel TNF inh -0.7.
`CC(C(=O)O)C1SC(=O)NC1=O` (centres undefined) gave F-actin modifier 4.3, E-sel TNF inh 70.3*, HUVEC tox TNFa -15.2 and VCAM1 TNFa inh 1.9.
O=C1c2ccccc2NC(c2ccc(Cl)cc2Cl)N1O (centres undefined) was read as F-actin modifier 28.7, E-sel TNF inh -3.8, HUVEC tox TNFa -27.9 and VCAM1 TNFa inh 4.1.
For O=C(NCc1ccco1)C(=O)NCc1ccccc1Cl the results were E-sel TNF inh -13.0.
Screening COc1ccc(OCC(=O)NC(=S)Nc2ccccc2F)cc1 returned E-sel TNF inh 10.8.
c1ccc(-n2c(-c3ccncc3)nnc2N2CCOCC2)cc1 was read as F-actin modifier 5.7, E-sel TNF inh 60.2*, HUVEC tox TNFa -29.9 and VCAM1 TNFa inh 2.3.
O=C(COc1cccnc1[N+](=O)[O-])NCc1ccco1 was read as E-sel TNF inh 12.1.
COc1ccc(CCNc2nnc(Sc3nnnn3-c3ccccc3)s2)cc1OC was read as F-actin modifier 9.4, E-sel TNF inh 18.6, HUVEC tox TNFa 35.7 and VCAM1 TNFa inh 86.8*.
`O=C(Cn1cncn1)NCc1cccc2ccccc12` gave E-sel TNF inh 64.1*, HUVEC tox TNFa 0.0 and VCAM1 TNFa inh -4.7.
For CCOC(=O)C1=C(O)/C(=C/c2cn(CC(=O)NCC3CCCO3)c3ccccc23)SC1=Nc1ccc(C)cc1 (centres undefined) the results were F-actin modifier 20.4, E-sel TNF inh -14.9, HUVEC tox TNFa 24.4 and VCAM1 TNFa inh 88.6*.
O=[N+]([O-])c1cnccc1Nc1ccc(F)cc1 was read as F-actin modifier 84.7*, E-sel TNF inh 6.5, HUVEC tox TNFa 94.4* and VCAM1 TNFa inh 53.3*.
Screening COc1cc(-n2cnnn2)ccc1S(=O)(=O)N1CCOCC1 returned F-actin modifier 6.4, HUVEC tox TNFa -22.3 and VCAM1 TNFa inh -24.3.
Screening O=C1NCC(COc2cccc3ccccc23)O1 (centres undefined) returned E-sel TNF inh 20.8.
Screening Cc1oc(-c2ccccc2Cl)nc1CSc1nc2c(c(=O)[nH]1)CCC2 returned E-sel TNF inh 16.6.
Screening CN1C(=O)S/C(=C\c2ccccc2OCc2ccc(C(=O)O)cc2)C1=O returned E-sel TNF inh 100.0*.
CCOc1ccc(OCCC(=O)Nc2ccc(F)cc2C)cc1 was read as E-sel TNF inh -3.7.
For COC(=O)c1cccnc1NC(=S)NNC(=O)c1ccccc1 the results were F-actin modifier -17.0, E-sel TNF inh -26.8, HUVEC tox TNFa -0.8 and VCAM1 TNFa inh 21.7.
For COC(=O)c1cc2ccsc2n1Cc1nc(-c2cccc(Cl)c2)oc1C the results were F-actin modifier 3.7, E-sel TNF inh 82.1*, HUVEC tox TNFa -16.7 and VCAM1 TNFa inh -3.3.
`COc1ccccc1NC(=S)N(Cc1ccco1)Cc1cc2cccc(C)c2[nH]c1=O` gave E-sel TNF inh 61.3*.
For CCOC(=O)C1=C(c2ccccc2)O/C(=C(/C#N)C(F)(F)F)S1 the results were F-actin modifier -4.1, E-sel TNF inh -2.9, HUVEC tox TNFa 26.0 and VCAM1 TNFa inh 56.0*.
Screening O=C(COc1ccc(Br)cc1)Nc1ccncc1 returned F-actin modifier -20.4, E-sel TNF inh -39.0, HUVEC tox TNFa 0.8 and VCAM1 TNFa inh 3.3.
`CCC(C)C(=O)Nc1ccc(OC)cc1[N+](=O)[O-]` (centres undefined) gave E-sel TNF inh -1.1.
Screening O=C(OCn1ncc(Cl)c(Cl)c1=O)c1ccc(F)cc1 returned F-actin modifier 16.6, E-sel TNF inh 100.0*, HUVEC tox TNFa 4.2 and VCAM1 TNFa inh 11.2.
Nc1ccc2nc(-c3ccc(N)c(Cl)c3)[nH]c2c1 was read as F-actin modifier 45.5*, E-sel TNF inh -19.4, HUVEC tox TNFa -10.4 and VCAM1 TNFa inh -32.5.
Cc1ccc(OCc2ccc(C(=O)N3CCOCC3)cc2)cc1C was read as F-actin modifier 16.4, E-sel TNF inh 2.6, HUVEC tox TNFa -30.4 and VCAM1 TNFa inh 5.1.

Compound activity (PubChem)
